In PubChem BioAssay AID1981 (Southern Research Specialized Biocontainment Screening …, 2009):
The campaign covered roughly 2,200 compounds. About 480 (22%) were called active. A selection follows. Potency and affinity values are given separately. Values without a mark were called inactive. No rule for the calls is given here.

Assay: S. Typhimurium GFP fluorescence dose response in modified counterscreen for PhoP regulon inhibitor project (AID 1981);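 also: 0% = induced DMSO wells and 100% = uninduced wells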
Settings: 4 h; series mostly up to 150 µM; inhibition: at the top concentration

| SMILES | inhibition [%] |
| --- | --- |
| OC1(c2cccc(C(F)(F)F)c2)CCN(c2ncnc3c2[nH]c2ccccc23)CC1 | 3.4 |
| COc1ccc2c(c1)CC/C(=C\Nc1ccc3c(c1)OCO3)C2=O | -7 |
| COc1ccc(C2C=C(c3ccc(Cl)cc3)Nc3nc(NC(C)=O)nn32)cc1 (stereo not given) | -1.96 |
| CCCSc1ncc(Cl)c(C(=O)Nc2ccc(S(=O)(=O)N3CC(C)OC(C)C3)cc2)n1 (stereo not given) | -15.2 |
| O=C(NC1CC1)C1=NOC(CNc2ncc(C(F)(F)F)cc2Cl)C1 (stereo not given) | -16 |
| O=C(NCc1cccnc1)c1cc2ccccc2oc1=O | -21.1 |
| CC(=O)N1N=C(c2ccco2)CC1c1ccc(Br)cc1 (stereo not given) | 22.8 |
| O=C1NC(=O)C(=C2CCCCCC2)S1 | 16 |
| Cc1ccc(-c2csc(N=C(N)N)n2)cc1 | 31.5 |
| Clc1ccc(OCCN2CCN(c3ncnc4sccc34)CC2)cc1 | -10.9 |
| c1ccc(OCCCN2CCCC2)cc1 | -12.3 |
| COc1ccc(Br)cc1C(=O)NCc1cccnc1 | -7.4 |
| Clc1ccccc1OCCn1ccnc1 | -5.79 |
| NC(=O)N1OCC2COc3ccc4ccccc4c3C21 (stereo not given) | -6.03 |
| Cc1ccccc1CS(=O)(=O)c1snnc1C | -7.82 |
| O=C(CNC(=O)c1ccco1)OCC(=O)c1ccc2c(c1)CCCC2 | 6.72 |
| Fc1ccc(-c2n[nH]c(=S)n2/N=C/c2c[nH]c3ccccc23)cc1 | -21.6 |
| Cc1cc(=O)[nH]c(N/N=C/c2c[nH]c3ccccc23)n1 | -13.5 |
| CSc1ccc(C(=O)/C=C/c2ccc(N)cc2)cc1 | 1.48 |
| O=C(O)C1CCCN1S(=O)(=O)c1ccc2[nH]c(=O)c(=O)[nH]c2c1 (stereo not given) | 1.08 |
| Cc1cc(C)c(C#N)c(SCc2cn3ccccc3n2)n1 | -6.87 |
| CCS(=O)(=O)Nc1cc(C(=O)OC)ccc1C(=O)OC | -22.5 |
| Cc1ccc(-n2nnnc2SCC(=O)Nc2ncc(Cc3ccccc3Cl)s2)cc1 | 5.85 |
| CCOc1cc(CNn2cnnc2)ccc1OCC(=O)NC1CCCCC1 | 1.83 |
| CCN(CCO)Cc1csc2ccccc12 | -5.22 |

| SMILES | inhibition [%] |
| --- | --- |
| CCOc1ccccc1OCC(=O)Nc1ccc(S(=O)(=O)Nc2nc(C)cc(C)n2)cc1 | -2.84 |
| CCOCCCNC(=S)Nc1cc(C)cc(C)c1 | -14.4 |
| COc1cccc(-c2nc(-c3ccc(Br)o3)no2)c1 | -17.1 |
| CCN(CC)c1ccc(/C=C(\C#N)C(=O)NCc2ccco2)cc1 | -8.76 |
| Cc1ccc(NC(=S)NCCc2ccccc2)c(C)c1 | -5.87 |
| CCc1cccc(NC(=O)CCCSc2nc3ccccc3[nH]2)c1 | 11 |
| Cc1cc(C)cc(-n2c(C)cc(C=C(C#N)C#N)c2C)c1 | -13 |
| CCCc1cnc(NCCNCC(O)COc2ccc(Cl)c(Cl)c2)nc1 (stereo not given) | -10.6 |
| CCC(=O)c1ccc(OCC(O)CNCc2ccc(F)cc2)cc1 (stereo not given) | -5.96 |
| CC(=O)Nc1ccc(NS(=O)(=O)c2ccc3c(c2)n(C)c(=O)n3C)cc1 | -12.4 |
| Cc1ccc(NC(NC(=O)c2ccccn2)C(Cl)(Cl)Cl)cc1 (stereo not given) | -12.7 |
| O=C(NCc1ccco1)c1cccc(Nc2nc3ccc(Br)cc3[nH]2)c1 | -5.31 |
| COc1ccc(/C=N/NC(=O)c2ccc3c(c2)OCCO3)cc1[N+](=O)[O-] | 4.72 |
| O=C(NC(=S)N1CCN(c2c(Cl)cccc2[N+](=O)[O-])CC1)c1cccs1 | -9.8 |
| Cc1ccc(C(=O)N/N=C/c2ccc([N+](=O)[O-])s2)cc1 | 13.9 |
| O=C(Nc1cnn(Cc2ccc(F)cc2)c1)c1cnccn1 | -5.34 |
| Cc1ccccc1-n1nnnc1Sc1nnnn1-c1ccccc1 | 13.9 |
| O=C1c2ccccc2C(=O)N1CCc1csc(-c2cccc(Cl)c2)n1 | -17.8 |
| O=C(COC(=O)/C=C/c1ccco1)Nc1cccc([N+](=O)[O-])c1 | 7.24 |
| CCOc1ccc2c(c1)nc(SCC(=O)c1ccc(Br)s1)n2C | -4.82 |
| CC(=O)Nc1c(O)nc(SCC(=O)N2CCN(c3ccc(F)cc3)CC2)[nH]c1=O | -0.15 |
| Cc1c(Cl)cccc1NC(=O)CSCC(N)=O | -12.2 |
| CSCC[C@H](NC(=O)Nc1ccc(C)cc1)C(=O)O | 9.33 |
| N#Cc1c(N)nc(SCC(=O)NC2CCCCC2)c(C#N)c1-c1ccc(Cl)cc1 | -13.9 |
| CCCCn1c(=N)n(CC(=O)C(C)(C)C)c2ccccc21 | 7.95 |

| SMILES | inhibition [%] |
| --- | --- |
| CCCCCCCCn1c2c(c(=N)c3c1CCC3)CCCC2 | 34.2 |
| N=c1c2c(n(Cc3ccc(Br)cc3)c3c1CCC3)CCCC2 | 12.1 |
| CCCCn1c(NCCO)nc2ccccc21 | -8.11 |
| CCCCC1CCC(C(=O)Nc2ccccc2)CC1 (stereo not given) | 5.03 |
| COC(=O)C(C)N1C(=O)S/C(=C\c2cc(C)n(-c3ccccn3)c2C)C1=O (stereo not given) | -11 |
| Cc1ccc2nc(-c3ccc(Br)o3)oc(=O)c2c1 | -2.46 |
| O=C1N=c2ccccc2=C1c1[nH]c(=S)[nH]c1O | 2.01 |
| O=C1c2ccccc2-c2onc3ccc(NCc4ccco4)c1c23 | -2.4 |
| CCn1c(=N)n(CC(O)c2ccccc2)c2ccccc21 (stereo not given) | -4.05 |
| Cc1ccc(/C=C/c2ccc(=O)n(Cc3ccccc3Cl)n2)cc1 | 6.88 |
| [O-]/[N+](=C\c1ccncc1)c1ccccc1 | -0.55 |
| CCCn1c(NCCO)nc2ccccc21 | -11.6 |
| c1csc(C2Nc3cccc4cccc(c34)N2)c1 | -2.56 |
| Brc1ccc(NC2=Nc3ccccc3CC2)cc1 | -2.31 |
| O=C(Nc1cnn(Cc2ccc(Cl)cc2Cl)c1)c1noc2c1CCCC2 | -15.3 |
| Cc1cccc(-n2c(SCC(N)=O)nc3c(c2=O)C2(CCCC2)Cc2ccccc2-3)c1 | 7.03 |
| COC(=O)c1sccc1NC(=O)c1csc2c1CCCC2 | 0.07 |
| COc1ccc(NC(=O)CN2CCCCC2)c([N+](=O)[O-])c1 | 5.56 |
| Oc1ccccc1CN1CCCN(Cc2ccccc2O)C1 | 2.41 |
| CC(C)Cc1oc(C(=O)O)cc1CN1CCOCC1 | 1.81 |
| Cc1ccc(Oc2ccc3c(c2)C(=O)N(c2ccc(S(=O)(=O)Nc4nccs4)cc2)C3=O)cc1 | -19.4 |
| COc1cc(OC)cc(C(=O)N[C@H](C(=O)OCC(=O)Nc2ccc(C(N)=O)cc2)C(C)C)c1 | -7.59 |
| COc1ccccc1-n1c(SCc2cc(=O)oc3cc(O)ccc23)nc2ccccc2c1=O | -5.8 |
| COc1cccc(C2C3=C(Nc4[nH]n(-c5ccccc5)c(=O)c42)c2ccccc2C3=O)c1 (stereo not given) | 5.13 |
| CC(C)Oc1cccc(C(=O)NC(=S)Nc2ccccc2)c1 | -7.54 |
